# Screening data from PubChem BioAssay.
# This is a sample that favours compounds with a hit; in the whole collection about 3.8% have one here.
# tim23-1 inh: tim23-1 yeast growth inhibition. 330,000 compounds, 1.3% hits. inhibition, % at 20 µM. S. cerevisiae tim23-1 growth, BacTiter-Glo luminescence, 24 h;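 active = growth inhibition of the mutant yeast at or above 50%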;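 also: temperature-sensitive mutant grown at 25 °C; plate controls were DMSO-treated mutant yeast for no effect and medium wells lacking yeast for full effect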
# tim10-1 inh: growth inhibitors of tim10-1 mutant yeast | 330,000 compounds, 2.2% hits | S. cerevisiae tim10-1 ts strain growth, BacTiter-Glo, 24 h | inhibition, % at 20 µM | AID 463190;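 active = inhibition of at least 40%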;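 also: mutant grown at 25 °C; 0% = DMSO wells with yeast and 100% = wells holding no yeast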
# NALP3 yeast inh: blocks the NALP3 inflammasome reconstituted in yeast; 330,000 compounds, 0.39% hits; Yeast reconstituted NLRP3/ASC/caspase-1, beta-gal luminescence, 24 h; AID 2825; inhibition, % at 10 µM;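 active = inhibition of 50% or more; inactive = inhibition below 50%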;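 also: plate controls were induced DMSO wells for no effect and uninduced yeast grown without galactose for full effect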
# Yeast superoxide: caloric restriction mimetics inhibiting age-related superoxide in yeast | 330,000 compounds, 0.18% hits | superoxide response (% of plate mean), % at 10 µM | S. cerevisiae aged cells, superoxide DHE fluorescence; active compounds read low | AID 2690;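 active = superoxide response under a set limit, about three screen SD below normal, cut at about 65% in these data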;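 also: yeast aged for seven days with compound at 30 °C before DHE staining; 100% = average MFI of all compound-treated wells on the plate with controls excluded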
# TIM10 inh: growth inhibitors of TIM10 yeast strain | AID 463195 | inhibition, % at 10 µM | S. cerevisiae TIM10 strain growth, BacTiter-Glo luminescence, 24 h | 330,000 compounds, 1.4% hits;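 active = inhibition of 40% or more at the single tested concentration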;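 also: wild-type TIM10 isogenic control strain grown at permissive 25 °C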
# tim10-1 confirm: confirmation of tim10-1 mutant yeast growth inhibitors. inhibition, % at 20 µM. S. cerevisiae tim10-1 ts strain growth, BacTiter-Glo, 24 h. 7,400 compounds, 56% hits. AID 463213. shares compounds with tim10-1 inh;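 active = inhibition of yeast growth at or above a set limit in either of two repeat tests at 20 µM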;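 also: tim10-1 mutant grown at permissive 25 °C to find synthetic lethal compounds; 0% = DMSO yeast wells and 100% = medium wells without yeast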
# tim10 confirm: confirmation of TIM10 yeast growth inhibitors. inhibition, % at 10 µM. shares compounds with TIM10 inh. 4,600 compounds, 63% hits. AID 463215. S. cerevisiae tim10 strain growth, BacTiter-Glo luminescence, 24 h;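 active = inhibition of yeast growth at or above a set limit in either of two replicates at 10 µM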;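 also: this counterscreen used the strain with wild-type TIM10; 0% = yeast with DMSO and 100% = medium wells lacking yeast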
# tim23-1 conf: tim23-1 yeast growth inhibition, confirmed | shares compounds with tim23-1 inh | S. cerevisiae tim23-1 growth, BacTiter-Glo luminescence, 24 h | inhibition, % at 20 µM | 4,400 compounds, 83% hits | AID 463218;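 active = inhibition above about 39% in either of two replicate wells at 20 µM, limit read from the data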;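 also: temperature-sensitive tim23-1 mutant grown at 25 °C; 0% = DMSO wells with yeast and 100% = medium wells without yeast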
# Active calls of the source: *; · = no result shown.
SMILES,tim23-1 inh,tim10-1 inh,NALP3 yeast inh,Yeast superoxide,TIM10 inh,tim10-1 confirm,tim10 confirm,tim23-1 conf
Nc1nc(N)n(-c2ccccc2)c(=Nc2ccccc2)n1,-3,2,2,104,1,·,·,·
O=C(NC1CC1)c1ccc2c(c1)C1C3CCC(C3)C1C(c1ccccc1)N2 (configuration not stated),62*,50*,-2,111,41*,42*,0,54*
O=C(/C=C/c1cccc(F)c1)N1CCN(c2ccccn2)CC1,15,7,22,86,2,·,·,·
COc1ccc(N2CCN(C(=O)CCC(=O)N3CCOc4ccc(Cl)cc43)CC2)cc1,29,25,5,98,11,·,·,·
COc1cccc(CSc2nc3ccccc3cc2C=O)c1,71*,49*,41,92,46*,44*,53*,78*
Fc1ccc(CN2CCN(c3ncnc4scc(-c5ccc(F)cc5)c34)CC2)cc1,54*,50*,11,97,26,46*,·,53*
O=C(Nc1ccccc1)c1ccccc1OCc1ccc(F)cc1,18,6,18,103,5,·,·,·
CN1/C(=C/C(=O)C2CC2)C(C)(C)c2ccccc21,10,-2,25,107,-21,·,·,·
O=C(NCCc1cccnc1)C1CCC(=O)N(CCc2cccc(F)c2)C1 (configuration not stated),-3,-7,15,90,0,·,·,·
CN1C2CCC1/C(=C\c1ccccc1)C(=O)/C2=C\c1ccccc1,53*,47*,33,102,45*,36*,23,55*
CCN(CC)CCN(C(=O)c1ccc2c(c1)CCCC2)c1nc2cc(OC)c(OC)cc2s1,66*,61*,28,86,49*,40*,46*,61*
CCc1ccccc1NC(=O)COc1ccc(C(=S)N2CCCC2)cc1,26,12,6,102,9,·,·,·
COc1ccc([N+](=O)[O-])cc1NC(=O)CC1SC(=Nc2cccc(C)c2C)N(/N=C/c2cccc(OC)c2OC)C1=O (configuration not stated),21,24,2,91,12,·,·,·
Nc1ccccc1C#Cc1ccc2[nH]ccc2c1,63*,44*,25,100,25,7,·,53*
COc1ccc(C(=O)NC(=S)NC(C)(C)C)cc1Br,64*,40*,35,95,60*,47*,53*,77*
O=C(/C=C/c1ccccc1Cl)c1ccc(O)cc1,63*,40*,30,95,38,29,·,59*
COc1cccc(CN(C)CC(=O)NCc2ccccc2Cl)c1,11,19,7,93,-3,·,·,·
COc1ccc(OCc2nnc(SCC(=O)NNC(=O)c3ccc(C)cc3)n2C)cc1,6,8,42,85,-11,·,·,·
O=C(N=C1SC2CS(=O)(=O)CC2N1c1cccc(Cl)c1Cl)C1CC1 (configuration not stated),11,13,13,90,-3,·,·,·
O=C(CN1C(=O)/C(=C/c2ccccc2Cl)SC1=S)NC1CCS(=O)(=O)C1 (configuration not stated),10,4,3,94,14,·,·,·
NNC(=O)c1cccc(COc2cccc(Br)c2)c1,51*,45*,7,96,36,29,·,18
Fc1ccc(NC(=S)NCCc2ccccc2)c(F)c1F,51*,40*,37,98,41*,19,35*,49*
COC(=O)C1=C(C)OC(N)=C(C#N)C1c1cc2cccc(C)c2nc1Cl (configuration not stated),64*,44*,23,104,29,29,·,58*
N/C(=N\OC(=O)c1cc(-c2ccccc2)nc2ccccc12)c1ccc(Cl)cc1,70*,59*,-14,100,89*,44*,87*,42*
CC(=O)C1=C(C)Nc2ncnn2C1c1ccccc1 (configuration not stated),0,-12,12,93,-26,·,·,·
CCOC(=O)c1ccc(NC(=O)CSc2ccc(-c3ccncc3)nn2)cc1,8,6,10,99,8,·,·,·
